Compound activity: PubChem, National Center for Advancing Translational Sciences (NCATS)
Compounds with a hit are over-represented: about 1.7% of the library has one in this group of screens.
HEK293 tox: cytotoxicity counter-screen for GLP-1 receptor inverse agonists | Potency, µM (doses to about 38.3 µM), for the others: top-dose activity change, negative = inhibition, most hits filed as inhibitors | 410,000 tested, 0.13% active | HEK293 cAMP-luciferase reporter cells, luminescence, 24 h;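 further: loss of luciferase light is scored as toxicity; on the % scale 0 is the no-effect control and ±100 the full control effect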
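A 23 nL compound transfer followed 12 hours of cell culture at 37 deg C; exposure then lasted 24 hr. Luciferase assay detection reagent was dispensed and plates read for luminescence after a 12 min room-temperature wait.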
GLP-1R inv ag: inverse agonists of human GLP-1 receptor; P43220; HEK293 GLP-1R CRE-luciferase, luminescence, 24 h; GLP-1R form is constitutively active; Potency, µM (series often up to 38.3 µM), without a hit: top-dose activity change, negative = inhibition, hits mostly inhibitors; 410,000 tested, 1.6% active; AID 624417; further: on the % scale 0 is the no-effect control and ±100 the full control effect; nearly all actives have a fitted effect of over 55% in size
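Luminescence readout: a drop in cAMP-driven luciferase signal flags inverse agonism at a constitutively active GLP-1R stably expressed in HEK293. Compound exposure lasted 24 hr at 37 deg C, 5% CO2.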
PTHR1 agonist: PTHR1 (human) receptor agonism | Q03431 | Potency, µM (series often up to 115 µM), for the others: at the top dose activation, hits mostly activators | HEK293 GP2 PTHR1 cells, GloSensor cAMP luminescence, 1 h | 410,000 tested, 0.075% active; further: nearly all actives have a fitted effect of over 55% in size
Target sequence (Q03431 whole entry, looked up): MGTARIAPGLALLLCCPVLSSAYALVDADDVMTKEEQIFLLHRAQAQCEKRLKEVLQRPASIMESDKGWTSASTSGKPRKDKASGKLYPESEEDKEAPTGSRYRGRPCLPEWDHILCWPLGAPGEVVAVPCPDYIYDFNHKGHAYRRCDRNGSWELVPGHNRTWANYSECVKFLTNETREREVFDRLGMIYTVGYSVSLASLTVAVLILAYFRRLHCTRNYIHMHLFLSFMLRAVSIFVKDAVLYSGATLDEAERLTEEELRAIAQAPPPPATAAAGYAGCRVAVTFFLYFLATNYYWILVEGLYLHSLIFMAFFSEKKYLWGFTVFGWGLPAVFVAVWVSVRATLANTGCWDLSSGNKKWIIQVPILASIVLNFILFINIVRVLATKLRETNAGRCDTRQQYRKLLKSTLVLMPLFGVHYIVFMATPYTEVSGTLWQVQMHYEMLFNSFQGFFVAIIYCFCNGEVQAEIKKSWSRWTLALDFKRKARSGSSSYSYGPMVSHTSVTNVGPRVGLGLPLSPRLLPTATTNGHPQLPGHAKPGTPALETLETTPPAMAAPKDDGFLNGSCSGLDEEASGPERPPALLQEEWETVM
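HEK-293-derived GP2 cells expressing PTHR1 and a GloSensor cAMP reporter, 3,000/well, plated overnight, given luciferin plus IBMX (each 0.5 mM as added) for 1 h at 37 °C, then compound for 1 h at 37 °C. Luminescence was read after 15 min at room temperature.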
GLP1R ag: activates the human GLP-1 receptor | P43220 | HEK293 GLP-1R CRE-luciferase, luminescence, 4-6 h; cells express a hypersensitive GLP-1R form | Potency, µM (doses to about 45.6 µM), inactives show at the top dose activation, usual class: activators | 380,000 tested, 0.007% active | AID 624172; further: % of control where 0% means no effect
An asterisk follows results filed as active; i = inactive; ? = inconclusive; . = no result given; ! = repeats disagree; [ ] = dose if it differs, or a comment. The call rests on the fitted dose curve; in most records, active means well fitted curve in the direction sought with a large enough effect; inconclusive means small, poorly fitted or top-dose-only effect, or another doubt; inactive means no such curve, though single readings can be large; an effect the other way counts as inactive or inconclusive. Potency means the concentration at half of the fitted maximal effect.

SMILES	HEK293 tox	GLP-1R inv ag	PTHR1 agonist	GLP1R ag
Cc1nn(-c2ccccc2)c2sc(C(=O)Nc3ccc(Cl)cc3Cl)cc12	-11.1%	3.5%	i	.
CCOC(=O)N1CCN(C(=O)c2ccc3nc(N4CCCCC4)sc3c2)CC1	1.4%	-2.2%	-12.5%[57.5 µM]	10.5%
COc1ccc2cc3cc(C(=O)N4CCN(Cc5ccc6c(c5)OCO6)CC4)oc3nc2c1	-16.4%	10µM*	-34.4%	-7.6%
Cc1ccc(S(=O)(=O)/N=C2\C=C(Nc3ccc(O)cc3)C(=O)c3ccccc32)cc1	2.82µM*	4.47µM*	-30.4%	-20.8%
CC1CCN(S(=O)(=O)c2cn(CC(=O)Nc3ccc(F)cc3)c(=O)c3ccccc23)CC1	-4.3%	?	i	0.5%
COc1cccc(CNC(=S)Nc2ccc(Cl)cc2C)c1	?	?	i	0.4%
C=CCOc1ccccc1CN1CCC(C(=O)Nc2cccc(-c3ccn[nH]3)c2)CC1	?	7.94µM*	-10.5%	-6.5%
CC(=O)c1sc(NC(=O)CCS(=O)(=O)c2ccc(C)cc2)nc1C	10µM*	?	-2.7%	-9.2%
COc1ccc(-c2nc(SCC(=O)NC3CCCC3)c(-c3ccc(F)cc3)[nH]2)cc1	-13.6%	?	i	.
Cc1cc(C(F)(F)F)cc(NNC(=O)NC(=O)c2c(F)cccc2Cl)n1	-0.8%	11.2µM*	-14.8%	20.1%
Cc1ccc(C(=O)Nc2cccc(OCc3cc(=O)n4c5c(sc4n3)CCCC5)c2)cc1	1.2%	6.3%	-6.9%	-1.3%
Cc1cc(NC(=O)CN2C(=O)NC3(CCCCCC3)C2=O)ccc1Br	-16.1%	10µM*	i	21.2%
CCOC(=S)SSC(=S)OCC	.	.	.	9.1%
Cc1ccccc1CS(=O)(=O)c1nnc([C@H](Cc2ccccc2)NC(=O)OC(C)(C)C)o1	?	10µM*	-19.2%[57.5 µM]	-17.1%
N#Cc1ccc(CSc2nnc(-c3ccccn3)n2-c2ccccc2)cc1	13.2%	-6.4%	i	2.4%
CC1CCc2c(sc3nc(-c4cc5ccccc5oc4=O)nc(Cl)c23)C1 (stereo unspecified)	0.2%	2.5%	-96.1%	0.3%
O=C1OCCN1C(=O)[C@H]1[C@H](c2ccc([N+](=O)[O-])cc2)C(c2ccccc2)=NN1c1ccc(Br)cc1	-25.2%	3.55µM*	i	-2.3%
COc1ccc(CN2C(=O)CSCC2=O)cc1OC	0.9%	4.8%	i	-6.3%
CCn1c2ccccc2c2nnc(N3CCN(c4ccc(F)cc4)CC3)nc21	13.7%	6.1%	-5.3%	.
CCCCOC(=O)c1ccc(NC(=O)Cc2coc3ccc(C(C)C)cc23)cc1	?	7.94µM*	-84.9%	.
COc1cccc(CNS(=O)(=O)c2cnc(N)nc2)c1	22.6%	6.1%	-17.4%	.
CCC(=O)N1CCN(c2ccc(NC(=O)c3cc4ccccc4o3)cc2Cl)CC1	-6.3%	11.2µM*	-19.6%	-37.8%
CCN(CC)S(=O)(=O)c1cc(NC(=O)C2CC(=O)N(Cc3ccccc3)C2)ccc1Cl (stereo unspecified)	-9.0%	10µM*	-32.1%	13.5%
CC1(C)CC(N=c2cc(-c3ccccc3)oc3ccc(Cl)cc23)CC(C)(C)N1	-25.4%	3.55µM*	i	-3.1%
COc1ccc(NC(=O)c2cc3c(=O)n(C)c4cc(Cl)ccc4c3s2)cc1Cl	-0.6%	4.4%	26.7%	.
SMILES	HEK293 tox	GLP-1R inv ag	PTHR1 agonist	GLP1R ag
O=C(Cc1ccc(Cl)c(Cl)c1)Nc1ccccc1N1CCCC1	1.1%	10µM*	-20.5%	4.9%
CCc1ccccc1Nc1nn2c(=O)c3ccc(C(=O)NCCC4=CCCCC4)cc3nc2s1	-6.8%	?	i	-11.0%
CC(=O)c1ccc(Nc2cc(C)nc3c(C)cc(C)cc23)cc1	?	8.91µM*	i	16.2%
Cc1cccc(CN(CC(=O)N/N=C/c2cccs2)S(=O)(=O)c2ccc(Cl)cc2)c1	-19.4%	8.91µM*	i	1.8%
OCCCNCc1cccc2ccccc12	19.4%	-4.2%	i	-5.2%
C=CCOc1ccc(C2N3CC4(CC)CN2CC(CC)(C3)C4=O)cc1 (stereo unspecified)	-1.1%	11.2µM*	-13.5%[57.5 µM]	4.6%
O=C(Nc1ccccc1Cl)C1CCCN(c2ncnc3c2nc2n3CCCCC2)C1 (stereo unspecified)	-13.7%	3.16µM*	-26.0%	10.6%
Cc1cc(C)n(CC(O)Cn2c3ccccc3c3ccccc32)n1 (stereo unspecified)	0.5%	10µM*	-16.5%[57.5 µM]	3.8%
CN(Cc1ccc(F)cc1)C(=O)c1cccc(S(=O)(=O)N2CCN(c3ccc(F)cc3)CC2)c1	11.6%	10µM*	-40.0%	6.4%
N#Cc1c(NC(=O)CCN2C(=O)c3ccccc3C2=O)oc(-c2ccccc2)c1-c1ccccc1	4.3%	?	i	-4.4%
CCOC(=O)c1c(C(F)(F)C(F)(F)C(F)(F)C(F)(F)F)n[nH]c1C	?	10µM*	-8.3%	-0.7%
Cc1cccc(CNC(=O)Cn2nc(C)n3c(cc4cc(F)ccc43)c2=O)c1	0.5%	-5.1%	i	.
CC1CCN(S(=O)(=O)c2ccc3c(c2)N(CC(=O)NCCc2ccc(Cl)cc2)C(=O)CO3)CC1	-13.6%	?	-13.7%	-1.8%
CC(C)NC(=O)c1ccc(-n2c(-c3ccccc3)cc3c2CCCCC3)cc1	-3.2%	7.8%	?	.
Cc1cccc(NC(=O)NC(C)CCc2ccccc2)c1 (stereo unspecified)	-13.4%	10µM*	-15.9%	12.0%
Cc1cc(Nc2ccccc2)nc(NCc2ccccc2)n1	?	8.91µM*	i	15.1%
O=C(NCCc1ccccc1)c1ccc2c(c1)nc1n2CCOC1	14.8%	8.91µM*	-89.1%	.
COc1cc(/C=N/Nc2ccccc2C(F)(F)F)ccc1O	3.5%	?	3.0%	10.7%
Cc1cccc(NC(=O)c2c(C)cc(C)nc2SCC(=O)c2ccccc2)c1	33.8%	?	-41.0%	.
Cc1cccc(C(=O)Nc2nc(-c3ccc(Br)cc3)ns2)c1	-5.6%	13.7%	i	.
O=C(NC1CCCC1)C(c1ccco1)N(C(=O)c1ccco1)c1ccccc1 (stereo unspecified)	7.8%	2.1%	-19.6%	8.7%
Cc1ccc(S(=O)(=O)Oc2ccccc2-c2ccccc2)cc1	-24.8%	2.51µM*	i	8.4%
COc1cc2nc(Nc3ccc(C)c(C)c3)nc(N)c2cc1OC	?	10µM*	i	14.5%
Cc1cc(-c2ccccc2)nc(Oc2ccc(C(C)(C)C)cc2)c1S(C)(=O)=O	11.8%	?	-72.4%[57.5 µM]	13.9%
COCCOC(=O)c1c(-c2ccccc2)c(-c2ccccc2)nn(C)c1=O	0.1%	4.7%	i	.
C=CCn1c(-c2csc(-c3ccccc3)n2)n[nH]c1=S	11.2µM*	?	i	6.6%
COc1cc2c(cc1OC)C(c1ccc(F)cc1)N(c1cccc(C#N)c1)C(=O)C2 (stereo unspecified)	1.2%	1.1%	-10.3%	.
CCOc1ccc(NC(=O)Cn2cc(C(=O)c3ccc(C)c(C)c3)c(=O)c3cc(F)ccc32)cc1	-6.8%	15.6%	i	0.8%
CCOc1ccc(C(=O)NCC(c2ccco2)S(=O)(=O)c2cccs2)cc1 (stereo unspecified)	-1.8%	-10.9%	-29.3%	.
CC1=NN(C(=O)c2csc(C(C)C)c2)C(O)(C(F)(F)F)C1 (stereo unspecified)	?	1.26µM*	-12.7%	1.9%
